Screening results as filed in PubChem BioAssay.
Only some compounds are listed: those with a hit (about 12% of all), similar ones and a draw of the others.
G9a block: blocks human histone lysine methyltransferase G9a; Q96KQ7; G9a H3K9 monomethylation, AlphaScreen, 2 h; Potency, µM (series often up to 102 µM), actives largely listed as inhibitors; 350,000 compounds, 8.8% hits; AID 504332; further: nearly all actives have a fitted effect of over 75% in size
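Readings reflect AlphaScreen signal from monomethyl-H3K9 antibody detection. HMT at 20 nM; substrate b-H3K9 500 nM; cofactor SAM 20 uM; 2 h RT reaction; compounds tested as titrations in qHTS with 15 min preincubation.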
PLK1 PBD inh: blocks phosphopeptide binding to human PLK1 polo-box domain; P53350; Plk1 PBD binding of FITC phosphopeptide, fluorescence polarization; Potency, µM, actives largely listed as inhibitors; 360,000 compounds, 2.8% hits; AID 720504; further: series mostly up to about 57 µM; nearly all actives have a fitted effect of over 65% in size
Target sequence (P53350 whole entry, looked up, the tested form may be a part): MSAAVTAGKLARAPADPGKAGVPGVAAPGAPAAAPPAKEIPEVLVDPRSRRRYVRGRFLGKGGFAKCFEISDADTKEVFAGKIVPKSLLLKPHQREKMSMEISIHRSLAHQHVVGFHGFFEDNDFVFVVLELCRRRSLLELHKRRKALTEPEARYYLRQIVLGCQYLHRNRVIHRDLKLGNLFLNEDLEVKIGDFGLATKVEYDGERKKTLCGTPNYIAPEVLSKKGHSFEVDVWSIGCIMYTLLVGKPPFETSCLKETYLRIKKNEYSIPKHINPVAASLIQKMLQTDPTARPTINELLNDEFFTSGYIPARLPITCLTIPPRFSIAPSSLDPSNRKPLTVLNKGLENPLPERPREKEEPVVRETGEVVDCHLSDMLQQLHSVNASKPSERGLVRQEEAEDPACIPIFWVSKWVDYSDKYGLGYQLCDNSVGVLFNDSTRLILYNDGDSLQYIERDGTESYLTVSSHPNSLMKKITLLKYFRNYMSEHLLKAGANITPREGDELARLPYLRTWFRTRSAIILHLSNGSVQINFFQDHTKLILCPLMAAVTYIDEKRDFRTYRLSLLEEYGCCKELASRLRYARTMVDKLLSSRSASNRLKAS
HP1b chromo inh: HP1-beta chromodomain-methylated histone interaction inhibition | P83916 | AlphaScreen HP1-beta / biotin-H3K9me3 peptide binding | Potency, µM (highest dose often 114 µM), usual class: inhibitors | 390,000 compounds, 0.56% hits | AID 540317; further: nearly all actives have a fitted effect of over 70% in size
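HP1-beta protein (50 nM final) preincubated 30 min at room temperature with biotinylated H3(1-18)K9me3 peptide (50 nM) in PBS pH 7.4, 0.01% Tween-20, then compound added for 30 min. AlphaScreen streptavidin donor/nickel chelate acceptor beads (10 ug/mL final), 30 min dark, luminescence read.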
JMJD2A Tudor inh: blocks the human JMJD2A Tudor domain. O75164. AlphaScreen JMJD2A-Tudor / H3K4me3 peptide binding. Potency, µM (highest dose often 114 µM), most hits filed as inhibitors. 390,000 compounds, 4.4% hits; further: nearly all actives have a fitted effect of over 50% in size
BAZ2B block: BAZ2B (human) inhibition; Q9UIF8; AlphaScreen BAZ2B-H3K14Ac peptide displacement; Potency, µM (top dose mostly 114 µM), hits mostly inhibitors; 360,000 compounds, 4.4% hits; AID 504333; further: nearly all actives have a fitted effect of over 60% in size
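AlphaScreen luminescence quantifies BAZ2B engagement of H3K14Ac peptide; the protein and biotinylated peptide are both at 50 nM final, buffer PBS pH 7.4 with 0.01% Tween-20, all steps at room temperature.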
Sfp inh: Sfp phosphopantetheinyl transferase inhibition; Q9F4F7; Biochemical Sfp PPTase activity, qHTS; Potency, µM, most hits filed as inhibitors; 310,000 compounds, 3.5% hits; AID 1490;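 further: the enzyme is Sfp with the accession as filed and its product quenches rhodamine fluorescence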
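Sfp 15 nM + cpd, 15 min RT; start w/ rhodamine-CoA 5 uM, BHQ-2-YbbR 12.5 uM (final); 50 mM Hepes pH 7.6, 10 mM MgCl2, 0.01% NP-40, 0.01% BSA; read 525/598 nm at 0 and 30 min.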
Each line names hits and unclear results; the compound was inactive in the other large screens; ! = not confirmed by another sample. The call rests on the fitted dose curve; in most records, active means well fitted curve in the direction sought with a large enough effect; inconclusive means small, poorly fitted or top-dose-only effect, or another doubt; inactive means no such curve, though single readings can be large; an effect the other way counts as inactive or inconclusive.

CCC1=Nc2cc(C(=O)N3CCC(C)CC3)ccc2Sc2ccc(C)cc21	none (no result: PLK1 PBD inh, Sfp inh)
N#Cc1ccccc1NC(=O)CSc1nnc(N)s1	G9a block inconclusive (no result: PLK1 PBD inh, Sfp inh)
CN(C)S(=O)(=O)c1ccc(C(=O)Oc2cc(=O)[nH]c3ccccc23)cc1	G9a block 71µM, PLK1 PBD inh 8.4µM
O=S(=O)(NN1CCOCC1)c1ccc(Cl)s1	G9a block 1.3µM, PLK1 PBD inh 21µM
O=C(c1ccco1)N1CCN(C(=O)C2CCCc3c2[nH]c2ccc(Cl)cc32)CC1 (centres undefined)	G9a block inconclusive, BAZ2B block inconclusive
Cc1cccnc1NC(=S)Nc1ncccc1C	none
CCN(CC)CCOC(=O)C(Cc1cccc2ccccc12)CC1CCCO1 (centres undefined)	HP1b chromo inh inconclusive, JMJD2A Tudor inh 20µM, BAZ2B block 50µM
Cc1cccc(NC(=O)CNCC(=O)Nc2cccc(C)c2C)c1C	none
O=C(NC1CCN(C(=S)Nc2ccccc2)CC1)C1CCCCC1	none
O=C(NC1CCCC1)c1nc(-c2c(F)cccc2F)oc1-c1ccccc1	none (no result: G9a block, HP1b chromo inh, JMJD2A Tudor inh, BAZ2B block, Sfp inh)
CN1CCc2c(sc3c2C(=O)NC(c2ccc(OC(=O)c4ccc(Cl)cc4)cc2)N3)C1 (centres undefined)	G9a block 16µM, BAZ2B block inconclusive (no result: PLK1 PBD inh, Sfp inh)
Cc1ccc(-n2nc(C)c3c2OC(N)=C(C#N)C3c2ccccc2F)cc1 (centres undefined)	PLK1 PBD inh inconclusive, JMJD2A Tudor inh inconclusive, BAZ2B block inconclusive
CN(CCOc1ccccc1)CCOc1ccccc1	none
Cc1cccc(C(=O)OC(C)C(=O)Nc2ccc(S(=O)(=O)Nc3ncccn3)cc2)c1C (centres undefined)	G9a block inconclusive (no result: Sfp inh)
COc1ccc(CCNC(=O)CSc2nnnn2-c2ccc(OC)c(OC)c2)cc1OC	PLK1 PBD inh 13µM, JMJD2A Tudor inh inconclusive
Cc1ccc(C)c(NC(=O)CN(C)C(=O)c2cccc(N3C(=O)CCC3=O)c2)c1	G9a block 40µM (no result: Sfp inh)
COc1ccc(CN2CCNC(=O)C2CC(=O)N(C)CC2CCOCC2)cc1OC (centres undefined)	G9a block 79µM
O=C(CS(=O)(=O)c1cccc2nsnc12)N1CCN(c2ccccc2F)CC1	none (no result: PLK1 PBD inh, Sfp inh)
COC(=O)c1ccccc1OCCOc1ccccc1C(=O)OC	none
Cc1cccc(NC(=O)CC2SC(=O)N(c3ccccc3)C2=O)c1 (centres undefined)	G9a block inconclusive, PLK1 PBD inh 15µM
Cc1ccnc(SCc2ccc([N+](=O)[O-])cc2)n1	none
COCCCN1C(=O)C(O)=C(C(C)=O)C1c1cccc(F)c1 (centres undefined)	G9a block 50.1µM, JMJD2A Tudor inh inconclusive, BAZ2B block inconclusive
C=CCn1c(Cc2cccs2)nnc1SCC(=O)NCc1ccco1	G9a block 45µM, JMJD2A Tudor inh inconclusive, BAZ2B block inconclusive
CCOC(=O)c1c(CC(C)C)csc1NC(=O)C(C)C	none
CCc1nnc(NC(=O)CN2CCN(c3ccccc3F)CC2)s1	G9a block 50µM
S=C(Nc1cccc(Cl)c1Cl)Nn1cnnc1	G9a block 4µM, PLK1 PBD inh 17µM, HP1b chromo inh inconclusive, JMJD2A Tudor inh inconclusive, BAZ2B block inconclusive, Sfp inh 35µM
C=CCc1cccc(/C=N/n2c(C)nnc2C)c1O	JMJD2A Tudor inh inconclusive
Cc1cc(C)cc(NC(=O)N2CCNC(=O)C2CC(=O)Nc2cc(Cl)ccc2Cl)c1 (centres undefined)	none
CCCCCCCCCCCCCCCCCC(=O)OC(CC(=O)O)C[N+](C)(C)C (centres undefined)	G9a block 16.8µM! (no result: PLK1 PBD inh, HP1b chromo inh, JMJD2A Tudor inh, BAZ2B block, Sfp inh)
COc1ccc(C)cc1NC(=O)c1ccc(CN2CCN(c3ccccc3)CC2)cc1	G9a block 50.1µM, JMJD2A Tudor inh inconclusive, BAZ2B block inconclusive
O=C(NCCCN1CCCC1)C1CCN(C(=O)c2cc3sccc3n2Cc2ccc(F)cc2)CC1	G9a block 50µM, BAZ2B block inconclusive
CCOc1cc(N2CCOCC2)c(OCC)cc1NC(=O)c1c(-c2ccccc2)noc1C	JMJD2A Tudor inh inconclusive, BAZ2B block 44.7µM (no result: Sfp inh)
COc1ccc(-c2cc(C(F)(F)F)n3nc(C(=O)Nc4c(C)n(C)n(-c5ccccc5)c4=O)cc3n2)cc1	none
